Screening results (PubChem)
NPC1 promoter act – qHTS Assay for NPC1 Promoter Activators. Huh7 NPC1 promoter luciferase reporter, 24 h. Potency, µM (doses to about 9.22 µM), most hits filed as activators. AID 485313, 2010. 320,000 tested, 2.4% active; note: nearly all actives have a fitted effect of over 60% in size
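Stably transfected Huh7 (NPC1 promoter→luciferase), 1500 cells/well in Opti-MEM + 10% FBS, 2 h settle, then compound 24 h at 37 °C. Luminescence after 10 min with Amplite reagent.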
Rab9 prom act – qHTS Assay for Rab9 Promoter Activators. AID 485297, 2010. 320,000 tested, 2.8% active. Huh7 Rab9 promoter-luciferase reporter, luminescence, 24 h. Potency, µM (highest dose often 9.22 µM), actives largely listed as activators; note: nearly all actives have a fitted effect of over 60% in size
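Quantitative HTS format; Huh7 Rab9-luciferase reporter cells (1500/well) receive compound 2 h post-plating, incubate 24 h at 37 °C, then get luciferase reagent for 10 min before luminescence reading.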
SMN2 splice enh – qHTS Assay for Enhancers of SMN2 Splice Variant Expression; HEK293 SMN2-luciferase splicing reporter, luminescence, 30-36 h; 210,000 tested, 2.8% active; Potency, µM (top dose mostly 46.1 µM), most hits filed as activators; AID 1458, 2008; note: nearly all actives have a fitted effect of over 55% in size
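HEK293 cells carry an SMN2 minigene-luciferase reporter in which exon 7 inclusion puts luciferase in frame. Cells were seeded at 2000 cells/well, attached for 10-12 hours, then exposed to compounds for 30-36 hours at 37C before ONE-Glo luminescence.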
FLuc counter – qHTS profiling assay for firefly luciferase inhibitor/activator using purifed enzyme and Km concentrations of substrates (counterscreen for miR-21 project) | Luciferin 4-monooxygenase (Photinus pyralis), P08659 | purified FLuc, Km substrates, luminescence inhibition | Potency, µM (top dose mostly 57.5 µM), hits mostly inhibitors | 360,000 tested, 6.9% active; note: nearly all actives have a fitted effect of over 55% in size
Target sequence (P08659 whole entry, looked up): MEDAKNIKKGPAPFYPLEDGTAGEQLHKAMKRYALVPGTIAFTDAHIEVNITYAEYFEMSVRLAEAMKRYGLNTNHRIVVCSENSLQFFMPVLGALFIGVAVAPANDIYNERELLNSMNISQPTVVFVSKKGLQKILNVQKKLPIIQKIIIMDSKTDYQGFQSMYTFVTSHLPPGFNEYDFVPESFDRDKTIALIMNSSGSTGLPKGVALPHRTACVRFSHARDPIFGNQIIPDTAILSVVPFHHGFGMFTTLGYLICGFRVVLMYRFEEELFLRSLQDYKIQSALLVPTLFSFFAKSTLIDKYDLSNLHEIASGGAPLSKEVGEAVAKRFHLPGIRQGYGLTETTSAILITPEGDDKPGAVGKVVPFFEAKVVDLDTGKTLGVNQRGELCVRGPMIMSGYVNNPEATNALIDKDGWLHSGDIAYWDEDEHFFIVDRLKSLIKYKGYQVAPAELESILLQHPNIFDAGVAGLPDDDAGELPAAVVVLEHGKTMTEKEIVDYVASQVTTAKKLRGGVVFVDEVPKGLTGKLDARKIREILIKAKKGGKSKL
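Biochemical qHTS of compounds, final roughly 60 µM downward over six points, against 10 nM purified firefly luciferase using Km concentrations of substrates (10 uM D-luciferin, 10 uM ATP) in Tris acetate pH 7.5 buffer; luminescence output.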
ELG1 genotoxic – qHTS screen for small molecules that induce genotoxicity in human embryonic kidney (HEK293T) cells expressing luciferase-tagged ELG1; HEK293T ELG1-luciferase reporter, luminescence, 16 h; Potency, µM (titrated, usually from 46 µM), actives largely listed as activators; 330,000 tested, 1.3% active; note: nearly all actives have a fitted effect of over 60% in size
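Reporter readout depends on ELG1 protein level, which increases with genetic stress. After 16 hr compound exposure at 37 °C, luciferase activity was quantified using ONE-Glo.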
ELG1 repair inh – qHTS screen for small molecules that inhibit ELG1-dependent DNA repair in human embryonic kidney (HEK293T) cells expressing luciferase-tagged ELG1; Potency, µM (highest dose often 46.1 µM), actives largely listed as inhibitors; 330,000 tested, 2.3% active; HEK293T ELG1-luciferase reporter, luminescence, 16 h; DNA damage induced by 5-fluorouridine; note: nearly all actives have a fitted effect of over 55% in size
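Step one: seed 2,000 cells per well. Step two: pin-transfer compound or DMSO alongside 5-fluorouridine. Step three: incubate 16 hr, 37 °C, 5% CO2. Step four: add ONE-Glo, wait 30 min, read luminescence.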
Of the large screens only hits and unclear results are named; the others gave an inactive call. Sampled rows, rich in hits. Any-hit rate of the full collection: about 9.2%. Calls come from the whole dose curve; as a rule, active = well fitted curve in the direction sought with a large enough effect; inconclusive = small, poorly fitted or top-dose-only effect, or another doubt; inactive = no such curve, though single readings can be large; an effect the other way counts as inactive or inconclusive.

CCOC(=O)C12CC1/C(=N/O)c1ccccc1O2 (stereo not given)	none (no result: FLuc counter, ELG1 genotoxic, ELG1 repair inh)
O=c1oc2ccccc2cc1-c1nnc(NCc2ccco2)s1	NPC1 promoter act 1.1µM, Rab9 prom act 0.71µM, SMN2 splice enh 11µM, FLuc counter 2.7µM, ELG1 genotoxic inconclusive, ELG1 repair inh inconclusive
COc1ccc2c(c1)c(C(C)=O)c(C)n2-c1ccc(C(C)=O)cc1	ELG1 repair inh inconclusive (no result: SMN2 splice enh)
O=C(CCCn1c(=O)oc2ccccc21)NNC(=O)COc1ccc(F)cc1	none (no result: NPC1 promoter act, Rab9 prom act, SMN2 splice enh, FLuc counter)
Cc1ncoc1C(=O)Nc1nccs1	none (no result: SMN2 splice enh)
Cc1ccccc1C(=O)N1CCC(C(=O)Nc2ccc(S(=O)(=O)N3CCOCC3)cc2)CC1	none (no result: SMN2 splice enh)
Cc1nn(-c2nc3ccccc3s2)c(N)c1-c1ccc(Cl)cc1	NPC1 promoter act inconclusive, Rab9 prom act inconclusive, SMN2 splice enh 11.2µM, FLuc counter 3.01µM, ELG1 genotoxic inconclusive, ELG1 repair inh inconclusive
CSC1=NC(NCCCO)c2c(sc3c2CC(C)(C)OC3)N1 (stereo not given)	ELG1 repair inh 20.6µM
O=C(CC(C(=O)O)c1ccccc1)c1cccs1 (stereo not given)	none (no result: SMN2 splice enh)
Cc1cc(Cl)c(S(=O)(=O)N/N=C/c2ccc3c(c2)OCO3)c(Cl)c1	SMN2 splice enh inconclusive, FLuc counter 15µM, ELG1 repair inh inconclusive
O=C(Nc1ccccc1C(=O)O)c1cccc(S(=O)(=O)N2CCCC2)c1	FLuc counter 12µM (no result: NPC1 promoter act, Rab9 prom act, ELG1 genotoxic, ELG1 repair inh)
O=C(Nc1cccc(Cl)c1)C1=Cc2cc(Cl)ccc2OC1	none
Cn1nc(C(=O)Nc2nc(-c3ccccn3)cs2)c2ccccc2c1=O	ELG1 repair inh inconclusive (no result: SMN2 splice enh)
CC(=O)Nc1nc2ccc(Br)cc2s1	NPC1 promoter act 3.2µM, Rab9 prom act 2.8µM, FLuc counter 17µM, ELG1 genotoxic inconclusive, ELG1 repair inh inconclusive
Nc1nc2c(ncn2C2OC(CO)CC2O)c(=O)[nH]1 (stereo not given)	none (no result: NPC1 promoter act, Rab9 prom act, FLuc counter, ELG1 genotoxic, ELG1 repair inh)
Cc1cnc(NC(=O)c2cccs2)s1	NPC1 promoter act inconclusive, Rab9 prom act 1.4µM, FLuc counter 11µM, ELG1 genotoxic inconclusive, ELG1 repair inh inconclusive (no result: SMN2 splice enh)
CCOC(=O)N1CCN(C(=O)c2cc(S(=O)(=O)N3CCc4ccccc43)ccc2OC)CC1	none (no result: SMN2 splice enh)
NC1=NC(=Nc2ccc(Br)cc2)c2ccccc21	FLuc counter 8.5µM, ELG1 genotoxic inconclusive, ELG1 repair inh inconclusive
Cc1cc(C)cc(-n2c(SCC(=O)N3CCOCC3)nc3c([nH]c4ccccc43)c2=O)c1	none (no result: NPC1 promoter act, Rab9 prom act, SMN2 splice enh, ELG1 genotoxic, ELG1 repair inh)
COc1ccc(CCNc2cc(C)nc3c(-c4ccccc4OC)cnn23)cc1OC	ELG1 repair inh inconclusive (no result: SMN2 splice enh)
CCCCn1c(N)c(N(CC)C(=O)C2=COCCO2)c(=O)[nH]c1=O	none (no result: SMN2 splice enh)
COC(=O)c1ccc2nc(NC(=O)C(C)C)sc2c1	NPC1 promoter act 2µM, Rab9 prom act 1.1µM, SMN2 splice enh 5.6µM, FLuc counter 8.5µM, ELG1 genotoxic inconclusive, ELG1 repair inh inconclusive
CCN(CC)c1ccc(/C=N/NC(=O)CNC(=O)c2ccc3c(c2)OCCO3)cc1	FLuc counter 17µM (no result: SMN2 splice enh)
Cc1ccc(-n2nc(CO)c(C(=O)NCCCc3ccccc3)n2)cc1	none (no result: NPC1 promoter act, Rab9 prom act, ELG1 genotoxic, ELG1 repair inh)
COc1cccc(CNC(=O)c2oc3ccc4c(c3c2C)C(=O)CC(C)(C)O4)c1OC	FLuc counter 3.38µM (no result: NPC1 promoter act, Rab9 prom act, ELG1 genotoxic, ELG1 repair inh)
Cc1ccc(C)c(N2CCN(C(=O)Cc3ccc(-n4c(=O)[nH]c5ccsc5c4=O)cc3)CC2)c1	ELG1 repair inh inconclusive (no result: SMN2 splice enh)
COc1ccccc1-c1cnn2c(NCc3ccccc3)cc(C)nc12	FLuc counter 17µM (no result: SMN2 splice enh)
